From PMC4336329 (PLoS ONE, 2015)
About 14,000 (4.5%) of roughly 310,000 compounds showed an effect of 50% or more. The effect is printed as a negative number. Shown is part of a subset that was picked to be rich in strong results.

biological target: human ether-à-go-go-related gene (hERG) potassium channel (human, UniProt Q12809); experiment: primary screen, population patch clamp on CHO cells stably expressing hERG; higher = less effect of the substance
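Note: peak tail current of the secondary pulse compared with the same well before compound.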

human ether-à-go-go-related gene (hERG) potassium channel, sequence (Q12809 whole entry, looked up): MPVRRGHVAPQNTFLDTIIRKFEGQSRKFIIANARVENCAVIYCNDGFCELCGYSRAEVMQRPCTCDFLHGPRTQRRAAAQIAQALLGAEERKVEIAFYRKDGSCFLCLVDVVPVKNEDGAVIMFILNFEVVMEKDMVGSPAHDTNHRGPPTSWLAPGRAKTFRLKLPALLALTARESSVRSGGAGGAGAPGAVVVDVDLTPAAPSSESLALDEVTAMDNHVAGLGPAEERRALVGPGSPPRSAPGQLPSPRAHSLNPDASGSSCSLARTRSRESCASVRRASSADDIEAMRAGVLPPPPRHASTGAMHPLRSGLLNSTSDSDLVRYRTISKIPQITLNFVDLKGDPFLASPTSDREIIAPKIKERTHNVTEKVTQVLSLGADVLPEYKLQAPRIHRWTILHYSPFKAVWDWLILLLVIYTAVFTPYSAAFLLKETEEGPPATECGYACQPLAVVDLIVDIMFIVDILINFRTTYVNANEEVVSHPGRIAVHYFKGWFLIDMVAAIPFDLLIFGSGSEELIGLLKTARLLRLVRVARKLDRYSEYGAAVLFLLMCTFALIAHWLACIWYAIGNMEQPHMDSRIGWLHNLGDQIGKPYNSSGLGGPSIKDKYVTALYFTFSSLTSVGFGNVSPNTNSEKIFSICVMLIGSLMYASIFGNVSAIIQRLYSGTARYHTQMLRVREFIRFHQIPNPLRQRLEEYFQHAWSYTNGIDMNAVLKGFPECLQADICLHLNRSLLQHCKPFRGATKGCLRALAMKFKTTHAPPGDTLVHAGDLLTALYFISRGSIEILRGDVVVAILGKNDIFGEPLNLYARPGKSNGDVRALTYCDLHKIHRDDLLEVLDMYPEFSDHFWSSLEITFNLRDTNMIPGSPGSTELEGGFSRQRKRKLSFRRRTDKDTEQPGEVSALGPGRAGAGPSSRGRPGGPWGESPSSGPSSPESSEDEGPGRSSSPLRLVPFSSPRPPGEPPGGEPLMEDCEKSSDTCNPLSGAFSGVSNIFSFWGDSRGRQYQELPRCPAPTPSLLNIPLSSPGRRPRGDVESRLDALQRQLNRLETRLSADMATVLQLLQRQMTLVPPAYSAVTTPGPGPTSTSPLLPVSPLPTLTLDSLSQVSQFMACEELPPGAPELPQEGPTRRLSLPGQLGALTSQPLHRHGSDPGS

Row | SMILES | hERG current change (%, negative = inhibition) at 10uM [%]
1 | CC1CCCC(NC(=O)CCC(=O)NCc2ccccc2)C1C (stereo not drawn) | 11.5
2 | COc1cc(C)nc(N2CCCC(C(=O)Nc3ccccc3Br)C2)n1 (stereo not drawn) | 8.77
3 | CC(C)n1c(-c2ccco2)csc1=Nc1cccnc1 | -10.3
4 | O=C(NCCCN1CCN(c2cccc(Cl)c2)CC1)c1ccc(N2CCCC2=O)cc1 | -26.4
5 | O=C(NCc1nc2ccccc2[nH]1)C1=C[C@H](c2ccc(Br)cc2)C[C@H](OCc2ccc(CO)cc2)O1 | 3.89
6 | Cc1ccc(NC(=O)C2CCN(S(=O)(=O)c3c(C)n[nH]c3C)CC2)nc1 | -23
7 | O=C(c1ccco1)N1CCN(C(=O)c2cc3cc([N+](=O)[O-])ccc3oc2=O)CC1 | -52.4
8 | O=C(c1ccc(CS(=O)Cc2ccccc2Cl)o1)N1CCN(c2cccc(Cl)c2)CC1 (stereo not drawn) | -41.8
9 | CCOC(=O)Nc1ccc2c(c1)N(C(=O)CCN1CCN(C)CC1)c1ccccc1S2.Cl | -15.2
10 | O=C(COc1ccccc1)Nc1cccc(-c2nc3ccccc3[nH]2)c1 | -67
11 | Cl.OC(COCc1ccccc1)CN1CCN(c2ccccc2F)CC1 (stereo not drawn) | -45.9
12 | COc1ccc(OC)c(CN2CCN(Cc3cc(=O)oc4cc(O)ccc34)CC2)c1 | -74.8
13 | CC(C)N1CCN(Cc2cccc3nonc23)CC1CCO (stereo not drawn) | 1.05
14 | CCc1ccc(NC2CC(=O)N(CCc3ccc(OC)c(OC)c3)C2=O)cc1 (stereo not drawn) | -13.4
15 | CCOC(=O)C1(CCc2ccccc2)CCN(C(=O)c2cc(C)nc(C)n2)CC1 | -11
16 | CC1=CCC2C(=O)N(c3ccc(OC(=O)c4ccco4)cc3)C(=O)C2C1 (stereo not drawn) | 12
17 | CN(CCC1CCOCC1)C(=O)C1CCC(=O)N(CCc2ccccc2)C1 (stereo not drawn) | -15.1
18 | Cc1ccc(C2/C(=C(/O)c3ccccc3)C(=O)C(=O)N2CCN2CCOCC2)o1 (stereo not drawn) | -2.22
19 | CCOP(=S)(OCC)C(O)CCCCCn1c(=O)c(F)cn(C2CCCO2)c1=O (stereo not drawn) | -2.13
20 | CCc1cccc(NC(=O)c2cccc(S(=O)(=O)N3CCN(C)CC3)c2)c1 | -53.9
21 | Cl.OC(COc1ccc(F)cc1)CN1CCN(c2ccccc2F)CC1 (stereo not drawn) | -66.6
22 | Cc1sc2ncnc(SCC(=O)NC(=O)c3cccn3C)c2c1C | 10.8

Row | SMILES | hERG current change (%, negative = inhibition) at 10uM [%]
23 | CC(C)c1ccc(N=C2N=C(N)c3ccccc32)cc1 | -59.2
24 | O=C1N(c2cccc(Cl)c2)C(c2cccnc2)N2CCCN12 (stereo not drawn) | -4.39
25 | COc1ccc(/C=N/NC(=O)CCC(=O)Nc2ccc(Br)cc2)c(OC)c1 | 5.6
26 | COCCNCC(=O)Nc1ccc(OC(F)(F)F)cc1.Cl | -33.9
27 | CNC(=O)c1cc2cc(Br)ccc2s1 | 10.1
28 | CCCCN(C)CCNC(=O)c1cc(-c2cccnc2)nc2ccc(S(=O)(=O)N3CCC(C)CC3)cc12 | -35.5
29 | COc1cnc(-c2ccccn2)nc1Oc1ccc(C(C)(C)C)cc1 | -2.72
30 | O=C(NCCN1CCCC1)C1CCN(S(=O)(=O)N2CCC3(CC2)OCCO3)CC1 | 20.5
31 | COc1ccc2c(Cl)c(C(=O)N/N=C3\CCCC(=O)C3)sc2c1 | -9.05
32 | CCN1CCN(S(=O)(=O)c2ccc(Cl)c(C(=O)N(C)CCOc3ccc(Cl)cc3)c2)CC1 | -52.8
33 | CCOC(=O)c1nn(-c2ccc(C)cc2)c(C)c1C(C)=O | 4.57
34 | COc1ccc(OC)c(CCNC(=O)CCc2nnc3ccc(N4CCOCC4)nn23)c1 | 16.1
35 | C[C@@H]1CC[C@@]23COC(=O)C2=CCC[C@@H]3[C@@]1(C)CC/C(=C/CO)CO | -6.27
36 | COC(=O)Cc1ccc(NC(=S)NCc2ccccc2)cc1 | 0.941
37 | Cc1cc(OCc2cccc(Cl)c2)c(C)cc1CN1CCOCC1 | 0.275
38 | O=C(c1cc(F)cc2c1OCOC2)N1CCN(c2ccc(F)cc2)CC1 | -16
39 | CCCCNC(=O)CN1CCN(Cc2ccc3cc(OC)ccc3c2)CC1.O=C(O)C(=O)O | -69
40 | COc1ccc(CN(C)C(=O)CCN2C(=O)c3ccccc3C2=O)c(OC)c1OC | -2.22
41 | CCN(Cc1ccccc1)S(=O)(=O)c1ccc2c(c1)NC(=O)CS2 | -44.5
42 | CC(C)c1cc(C(=O)NCCc2ccccc2)no1 | -40.1
43 | O=C(COC(=O)c1ccc2ncsc2c1)NCc1ccc(Cl)cc1 | -4.62
44 | O=C(O)c1ccc(Cl)c(NC(=S)NC(=O)c2cccc(COc3ccccc3)c2)c1 | 30.4

Row | SMILES | hERG current change (%, negative = inhibition) at 10uM [%]
45 | Cc1cc(C)nc(NC2=NCC(=O)N2CCc2c[nH]c3ccccc23)n1 | -2.13
46 | O=C(CN1CCCCC1)Nc1ccc(NC(=O)c2ccc(Cl)cc2)cc1Cl | 13.7
47 | CC1CN(C(=O)c2cccc(COc3ccccc3Cl)c2)CC(C)O1 (stereo not drawn) | -49.3
48 | Cc1ccc(C(CC(=O)N2CCCC2)c2ccccc2)c(O)c1C (stereo not drawn) | -57.9
49 | Cc1cccc(COc2ncnc3nc[nH]c23)c1 | -6.73
50 | O=C(NCc1ccccc1CN1CCCC1)C1CCN(S(=O)(=O)c2ccc(F)c(F)c2)CC1 | -59.1
51 | CCn1c(=O)c(=O)[nH]c2cc(C(=O)NC(C)c3ccc(S(N)(=O)=O)cc3)ccc21 (stereo not drawn) | 3.47
52 | N=C1SCC(=O)N1c1ccc(Cl)cc1 | 8.91
53 | CCc1cc(=O)oc2cc(C)cc(OCC(=O)NCc3cccnc3)c12 | -31.5
54 | COC(=O)c1ccc(-c2noc(CN(C)CC3CCCCO3)n2)cc1 (stereo not drawn) | 11.3
55 | O=C(CSc1nnc(-c2ccco2)n1Cc1ccccc1)c1ccc(F)cc1 | -45.7
56 | CCN1CCN(CC(=O)Nc2ccc(N(C)C)cc2)CC1.O=C(O)C(=O)O | -2.52
57 | O=c1oc(-c2ccc([N+](=O)[O-])cc2)nc2ccccc12 | 18.2
58 | CC(=O)Nc1ccc(SC[C@H](Cc2ccccc2)N2CCN(CC(C)C)CCC2=O)cc1 | -44.2
59 | O=c1oc2ccccc2c(Nc2ccccc2)c1CN1CCCCC1 | -57.1
60 | Cc1ccn(CCC(=O)O)n1 | 26.6
61 | COc1cc(OC)c(C2N(c3ccccn3)C(=O)C3CCCN32)cc1OC (stereo not drawn) | 13.8
62 | O=C(NCc1ccco1)c1cc(-c2ccncc2)nc2ccccc12 | -18.5
63 | Cc1nc(SCC(=O)NC2CCCCC2C)c(C#N)c(C)c1C (stereo not drawn) | -7.03
64 | O=c1[nH]c2ccc(NS(=O)(=O)c3ccc(Cl)cc3)cc2[nH]1 | 15.8
65 | CCOC(=O)c1sc2nc(CN3CCN(c4cccc(C(F)(F)F)c4)CC3)[nH]c(=O)c2c1C | 8.43
66 | COc1ccc(CNCC(O)(c2ccccc2)c2ccccc2)cc1 | -64

Row | SMILES | hERG current change (%, negative = inhibition) at 10uM [%]
67 | COc1ccc(CCNC(=O)COC(=O)COc2ccc(Cl)cc2)cc1OC | 7.05
68 | CN(c1ccc(OCC(=O)NCc2cccnc2)cc1)S(=O)(=O)c1ccc(Cl)cc1 | -58.4
69 | O=c1c2ccccc2nc2n1C(CSCc1cccc(C(F)(F)F)c1)CS2 (stereo not drawn) | -23.4
70 | Cc1cccc(-c2ncc(CN3CCC(CO)(CCCc4ccccc4)CC3)cn2)c1 | -54.1
71 | CCN(CC)c1ncnc2sc(C(=O)N3CCN(c4ccc(OC)cc4)CC3)c(C)c12 | -41.5
72 | Cc1ccc(N2CCN(C(=O)C3CCCN(c4ncnc5c4nc4n5CCCCC4)C3)CC2)c(C)c1 (stereo not drawn) | -7.35
73 | CC(C)CCNC(=O)C(c1ccco1)N(Cc1ccc(F)cc1)C(=O)c1snc(C(N)=O)c1N (stereo not drawn) | -22.4
74 | Fc1cccc(Cl)c1CSc1ccc(-c2cccnc2)nn1 | -68.9
75 | CC(C)C(c1nnnn1Cc1ccccc1)N1CCN(Cc2ccco2)CC1.Cl (stereo not drawn) | -32.1
76 | CS(=O)(=O)Nc1ccccc1C(=O)N1CCOCC1 | 16.4
77 | O=C(c1ccc([N+](=O)[O-])cc1)N1CCSC1c1cccc(Cl)c1 (stereo not drawn) | -69.3
78 | CCc1nnc(NC(=O)CSc2nnc(CNc3cccc(Cl)c3)n2CC)s1 | -59.6
79 | Cn1c(CS(=O)Cc2c(Cl)cccc2Cl)nnc1SCc1c(Cl)cccc1Cl (stereo not drawn) | -45.1
80 | COC(=O)c1sc(NC(=O)CSc2nnc(Cn3nnc4ccccc43)n2C)nc1C | 23.9
81 | Cc1ccc(CN2C(=O)CCC2C(=O)NCc2ccc3c(c2)OCO3)cc1 (stereo not drawn) | -17.4
82 | Cc1c(OCC(=O)NCCCn2ccnc2)ccc2c3c(c(=O)oc12)CCCC3 | -48.2
83 | Cc1ccc(/C=N/n2c(COc3ccccc3)n[nH]c2=S)s1 | 14.6
84 | COCCn1nnnc1C(C(C)C)N1CCN(C(=O)c2ccco2)CC1.Cl (stereo not drawn) | -1.29
85 | O=C1CCC(C(=O)N2CCC(O)CC2)CN1CCc1ccc(Cl)cc1 (stereo not drawn) | 1.38
86 | CCn1c(C(C)NC(=O)Cc2ccccc2)nc2ccccc21 (stereo not drawn) | -2.26
87 | Cn1cc(C(=O)OCC(=O)NC2CCCC2)c2ccccc21 | 7.9
